This is a sample that favours compounds with a hit; in the whole collection about 4% have one here.
S1P1 ag – activates the human S1P1 receptor | S1P1 agonist cell-based reporter assay | activation, % at 4.5 µM | actives 1.5% (n = 16,000) | AID 1044; in the data active means activation above about 80%
PME-1 Maybridge – PME-1 (human) inhibition, Maybridge primary screen; Q9Y570; actives 0.5% (n = 16,000); AID 2291; inhibition, % at 9 µM; recombinant PME-1, FP-Rh probe fluorescence polarization; in the data active means inhibition above about 30%
rat GALR2 ag – GALR2 (rat) receptor agonism; AID 833; actives 0.5% (n = 16,000); activation, % at 10 µM; cell-based GALR2 agonist screen; O08726; in the data active means activation above about 15%
NOTCH ag – NOTCH pathway agonism; NOTCH signaling luciferase reporter cells, luminescence; activation, % at 2.5 µM; actives 0.4% (n = 15,000); in the data active means activation above about 2.2%
luminol inh ctr – luminol signal inhibition, Nox1 inhibitor counter-screen; inhibition, % at 6.7 µM; HRP/luminol/H2O2 chemiluminescence counterscreen; actives 0.4% (n = 16,000); further: reference of the scale not given here
Nox1 inh – human Nox1 inhibition; inhibition, % at 6.7 µM; HT29 cells, luminol chemiluminescence ROS; Q9Y5S8; AID 1792; actives 0.81% (n = 16,000)
A number is an active result; 0 = inactive. Unless noted, no stated cut-off is given here; in the data, active means inhibition above about 75%; inactive means the rest.

SMILES	S1P1 ag	PME-1 Maybridge	rat GALR2 ag	NOTCH ag	luminol inh ctr	Nox1 inh
O=[N+]([O-])c1ccc(CS(=O)(=O)C(Cl)(Cl)Cl)o1	96	0	0	0	0	0
CNC(=S)NNC(=O)C1(O)CN2CCC1CC2 (stereo not given)	0	0	0	0	0	0
